# Measurements from PubChem BioAssay (EPA / NIEHS).
# Where “and” joins values, the source holds several entries; their conditions need not be identical. Equal values may be shown once. Records with an inconclusive call do not appear. Calls of active or inactive are those of the source. Rule for the calls: active = hit-call score of the fitted dose curve at least 0.9, where 1 is the maximum; inconclusive = response in the unintended direction; inactive = score below 0.9.
# Tests used:
# [1] = target: human Esterase Plasma (ES), BCHE (gene 590) (UniProt P06276); assay: NVS_ENZ_hES: NovaScreen (NVS) Enzymatic Assay for human Esterase Plasma (ES) (AID 2283157)
# Sequence of human Esterase Plasma (ES), BCHE (gene 590) (P06276 whole entry, looked up): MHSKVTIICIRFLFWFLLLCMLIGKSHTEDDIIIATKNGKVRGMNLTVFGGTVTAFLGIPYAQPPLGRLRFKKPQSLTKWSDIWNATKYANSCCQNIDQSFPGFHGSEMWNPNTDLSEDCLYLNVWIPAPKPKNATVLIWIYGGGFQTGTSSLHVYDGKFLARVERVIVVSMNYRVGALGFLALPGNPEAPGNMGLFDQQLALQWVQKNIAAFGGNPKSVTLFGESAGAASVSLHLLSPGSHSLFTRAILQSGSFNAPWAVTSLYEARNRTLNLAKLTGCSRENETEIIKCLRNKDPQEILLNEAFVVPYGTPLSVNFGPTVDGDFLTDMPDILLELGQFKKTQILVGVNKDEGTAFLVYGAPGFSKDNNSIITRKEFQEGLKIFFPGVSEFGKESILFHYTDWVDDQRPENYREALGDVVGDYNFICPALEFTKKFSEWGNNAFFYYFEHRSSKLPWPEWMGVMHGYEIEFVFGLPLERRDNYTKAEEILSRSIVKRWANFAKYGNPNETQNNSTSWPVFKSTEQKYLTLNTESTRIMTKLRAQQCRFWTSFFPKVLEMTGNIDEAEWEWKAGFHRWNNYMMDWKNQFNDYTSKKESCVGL
# Summary of the method: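 Chemicals were added to plasma-extracted human enzyme in a cell-free format, and activity was read colorimetrically after 0.25 hour. Activity loss was referenced to DMSO; concentration-response top dose was 50 uM.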
# [2] = target: human Dual Specificity Protein Phosphatase 3 (DUSP3), DUSP3 (gene 1845) (UniProt P51452); assay: NVS_ENZ_hDUSP3: NovaScreen (NVS) Enzymatic Assay for human Dual Specificity Protein Phosphatase 3 (DUSP3) (AID 2283152);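 note: phosphatase activity of recombinant human DUSP3 on a fluorogenic substrate without cells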
# Sequence of human Dual Specificity Protein Phosphatase 3 (DUSP3), DUSP3 (gene 1845) (P51452 whole entry, looked up): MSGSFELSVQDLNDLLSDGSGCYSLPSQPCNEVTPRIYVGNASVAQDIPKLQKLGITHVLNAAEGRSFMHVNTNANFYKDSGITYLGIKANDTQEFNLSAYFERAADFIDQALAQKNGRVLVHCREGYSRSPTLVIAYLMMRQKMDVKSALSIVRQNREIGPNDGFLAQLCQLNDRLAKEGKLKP
# Summary of the method: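 Cell-free assay with recombinant human DUSP3 and fluorogenic substrate, read by fluorescence intensity. Primary screen ran duplicate at 25 uM; actives followed up in concentration series; loss of signal versus DMSO scored.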
# [3] = target: human Ephrin type-A Receptor 1 (EphA1), EPHA1 (gene 2041) (UniProt P21709); assay: NVS_ENZ_hEphA1: NovaScreen (NVS) Enzymatic Assay for human Ephrin type-A Receptor 1 (EphA1) (AID 2283158);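 note: activity is signal loss versus DMSO meaning EphA1 kinase inhibition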
# Sequence of human Ephrin type-A Receptor 1 (EphA1), EPHA1 (gene 2041) (P21709 whole entry, looked up): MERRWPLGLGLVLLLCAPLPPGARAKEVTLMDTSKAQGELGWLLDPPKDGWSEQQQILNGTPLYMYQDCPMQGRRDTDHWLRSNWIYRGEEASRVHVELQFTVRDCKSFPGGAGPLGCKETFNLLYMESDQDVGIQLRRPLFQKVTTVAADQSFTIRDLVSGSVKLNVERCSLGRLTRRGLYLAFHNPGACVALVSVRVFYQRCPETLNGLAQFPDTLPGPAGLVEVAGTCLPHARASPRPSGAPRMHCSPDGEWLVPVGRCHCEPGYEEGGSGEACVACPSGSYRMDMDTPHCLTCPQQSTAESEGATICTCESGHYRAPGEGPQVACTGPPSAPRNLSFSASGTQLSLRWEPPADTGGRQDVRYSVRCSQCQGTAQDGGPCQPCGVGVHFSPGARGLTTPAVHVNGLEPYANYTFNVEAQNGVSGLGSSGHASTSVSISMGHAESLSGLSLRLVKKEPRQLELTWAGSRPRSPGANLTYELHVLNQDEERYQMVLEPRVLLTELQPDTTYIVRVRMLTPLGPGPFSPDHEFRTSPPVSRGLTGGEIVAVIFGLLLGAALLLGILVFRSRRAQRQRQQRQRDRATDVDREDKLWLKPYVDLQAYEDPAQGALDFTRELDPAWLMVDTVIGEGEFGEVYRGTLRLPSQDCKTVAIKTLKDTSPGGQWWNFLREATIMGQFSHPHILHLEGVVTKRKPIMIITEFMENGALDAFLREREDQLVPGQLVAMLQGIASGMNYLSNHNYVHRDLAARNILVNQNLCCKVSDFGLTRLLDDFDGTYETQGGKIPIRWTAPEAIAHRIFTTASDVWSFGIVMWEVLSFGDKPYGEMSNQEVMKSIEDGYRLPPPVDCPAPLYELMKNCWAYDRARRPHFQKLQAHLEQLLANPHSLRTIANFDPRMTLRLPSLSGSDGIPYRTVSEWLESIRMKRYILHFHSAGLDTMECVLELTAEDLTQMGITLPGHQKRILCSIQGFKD
# Summary of the method: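 Here the EphA1 protein is recombinant and the substrate fluorescent, with electrophoretic separation before fluorescence detection at 1 hour. Signal loss against DMSO defines activity; plate controls included; follow-up concentration series reach 50 uM.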
# [4] = target: human AKT serine/threonine Kinase 2 (AKT2), AKT2 (gene 208) (UniProt P31751); assay: NVS_ENZ_hAKT2: NovaScreen (NVS) Enzymatic Assay for human AKT serine/threonine Kinase 2 (AKT2) (AID 2283141)
# Sequence of human AKT serine/threonine Kinase 2 (AKT2), AKT2 (gene 208) (P31751 whole entry, looked up): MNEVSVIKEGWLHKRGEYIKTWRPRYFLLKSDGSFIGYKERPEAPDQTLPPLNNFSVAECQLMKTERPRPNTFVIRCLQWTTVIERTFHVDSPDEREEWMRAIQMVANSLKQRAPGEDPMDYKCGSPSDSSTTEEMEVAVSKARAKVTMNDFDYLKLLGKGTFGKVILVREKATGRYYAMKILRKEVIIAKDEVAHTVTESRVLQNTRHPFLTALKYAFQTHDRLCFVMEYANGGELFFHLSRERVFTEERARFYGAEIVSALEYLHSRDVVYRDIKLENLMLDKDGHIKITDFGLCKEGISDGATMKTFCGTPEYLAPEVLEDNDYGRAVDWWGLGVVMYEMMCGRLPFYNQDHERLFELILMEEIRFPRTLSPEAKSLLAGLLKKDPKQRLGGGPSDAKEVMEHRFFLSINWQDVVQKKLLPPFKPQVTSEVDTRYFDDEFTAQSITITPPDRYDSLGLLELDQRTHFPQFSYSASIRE
# Summary of the method: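 Cell-free fluorescence/electrophoretic mobility shift readout of recombinant human AKT2 activity, 1 h after chemical dosing. Duplicate primary screen at 25 uM, then singleton concentration-response up to 50 uM; loss of signal versus DMSO baseline.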
# [5] = target: human Caspase 8 (CASP8), CASP8 (gene 841) (UniProt Q14790); assay: NVS_ENZ_hCASP8: NovaScreen (NVS) Enzymatic Assay for human Caspase 8 (CASP8) (AID 2283146)
# Sequence of human Caspase 8 (CASP8), CASP8 (gene 841) (Q14790 whole entry, looked up): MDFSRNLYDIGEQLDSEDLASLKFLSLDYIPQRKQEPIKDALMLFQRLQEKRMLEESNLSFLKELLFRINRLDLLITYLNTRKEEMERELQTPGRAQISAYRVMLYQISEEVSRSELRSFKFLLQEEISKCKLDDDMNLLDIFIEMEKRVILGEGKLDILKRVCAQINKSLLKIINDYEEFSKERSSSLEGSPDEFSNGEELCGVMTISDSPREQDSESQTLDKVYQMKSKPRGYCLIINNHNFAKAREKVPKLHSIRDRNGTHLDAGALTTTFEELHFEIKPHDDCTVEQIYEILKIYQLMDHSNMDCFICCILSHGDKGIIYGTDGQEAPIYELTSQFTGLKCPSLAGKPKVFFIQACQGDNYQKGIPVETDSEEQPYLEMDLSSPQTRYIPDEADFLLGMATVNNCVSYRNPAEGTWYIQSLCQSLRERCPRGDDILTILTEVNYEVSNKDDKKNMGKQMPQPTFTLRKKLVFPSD
# Protocol: NVS_ENZ_hCASP8 is a biochemical, single-readout assay that uses extracted gene-proteins from E. coli in a cell-free assay. Measurements were taken 1 hour after chemical dosing in a 96-well plate.NVS_ENZ_hCASP8 is one of one assay component(s) measured or calculated from the NVS_ENZ_hCASP8 assay. It is designed to make measurements of enzyme activity, a form of enzyme reporter, as detected with fluorescence intensity signals by Fluorescence technology.Data from the assay component NVS_ENZ_hCASP8 was analyzed into 1 assay endpoint. This assay endpoint, NVS_ENZ_hCASP8, was analyzed in the positive analysis fitting direction relative to DMSO as the negative control and baseline of activity. Using a type of enzyme reporter, loss-of-signal activity can be used to understand changes in the enzymatic activity as they relate to the gene CASP8. Furthermore, this assay endpoint can be referred to as a primary readout, because this assay has produced multiple assay endpoints where this one serves a enzymatic activity function. To generalize the intended target to other relatable targets, this assay endpoint is annotated to the protease intended target family, where the subfamily is cysteine protease.
# Binding assays used specific radioligands (tritiated, iodinated) with non-radioactive competitive displacement ligands in agonist or antagonist protocols (as indicated) and various reference compounds and inhibitors to titrate specific binding to receptors and transporters. Most enzyme assays (CYPs, kinases, phosphatases, proteases, HDACs) used recombinant protein and specific substrates (fluorescence mostly, some colorimetric and radioactive) and inhibitors, followed by a biochemical separation of substrate and product. All assays for the biochemical HTS were initially run in duplicate at a single concentration (10 uM for CYP450 assays and 25 uM for all others). […] Each assay was run with positive and negative controls, and concurrent controls on every plate. The follow-up (secondary) screen tested active chemical-pairs in concentration series, as well as a few additional assays not tested in the primary screen, some selected negative inactives, and several cases re-run in the concentration series for confirmatory purposes.
# [6] = target: human Caspase 4 (CASP4), CASP4 (gene 837) (UniProt P49662); assay: NVS_ENZ_hCASP4: NovaScreen (NVS) Enzymatic Assay for human Caspase 4 (CASP4) (AID 2283143)
# Sequence of human Caspase 4 (CASP4), CASP4 (gene 837) (P49662 whole entry, looked up): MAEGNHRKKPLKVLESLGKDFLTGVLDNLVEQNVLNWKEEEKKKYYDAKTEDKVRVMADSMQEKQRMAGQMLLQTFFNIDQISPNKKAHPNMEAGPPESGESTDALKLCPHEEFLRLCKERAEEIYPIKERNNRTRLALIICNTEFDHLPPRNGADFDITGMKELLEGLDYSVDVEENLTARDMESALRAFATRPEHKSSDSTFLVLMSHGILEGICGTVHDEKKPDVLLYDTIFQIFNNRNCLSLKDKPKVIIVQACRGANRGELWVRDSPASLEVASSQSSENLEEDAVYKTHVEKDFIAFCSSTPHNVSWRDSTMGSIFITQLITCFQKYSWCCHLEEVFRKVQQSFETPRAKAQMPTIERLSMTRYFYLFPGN
# Summary of the method: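 The cell-free assay used E. coli-expressed enzyme with a fluorogenic substrate, read 2 h after dosing. Signal loss was scored versus DMSO. Screening was in duplicate at 25 uM, then singleton concentration-response up to 50 uM.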
# [7] = target: human Casein Kinase 1-delta (CK1D), CSNK1D (gene 1453) (UniProt P48730); assay: NVS_ENZ_hCK1D: NovaScreen (NVS) Enzymatic Assay for human Casein Kinase 1-delta (CK1D) (AID 2283148)
# Sequence of human Casein Kinase 1-delta (CK1D), CSNK1D (gene 1453) (P48730 whole entry, looked up): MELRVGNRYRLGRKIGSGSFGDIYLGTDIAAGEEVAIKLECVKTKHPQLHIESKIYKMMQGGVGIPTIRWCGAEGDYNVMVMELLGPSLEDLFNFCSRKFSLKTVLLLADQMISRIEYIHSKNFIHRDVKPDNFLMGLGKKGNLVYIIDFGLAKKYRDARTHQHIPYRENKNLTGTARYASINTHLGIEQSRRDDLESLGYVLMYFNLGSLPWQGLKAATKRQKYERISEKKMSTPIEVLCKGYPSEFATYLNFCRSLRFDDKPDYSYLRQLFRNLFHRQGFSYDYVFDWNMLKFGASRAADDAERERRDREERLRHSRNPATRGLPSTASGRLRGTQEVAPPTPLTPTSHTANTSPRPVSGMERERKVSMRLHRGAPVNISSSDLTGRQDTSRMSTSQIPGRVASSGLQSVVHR
# Summary of the method: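 Recombinant human CK1-delta, cell-free; fluorescent substrate with electrophoretic mobility-shift separation of product, read 1 h after dosing. Single 25 uM duplicate screen, then concentration-response up to 50 uM; loss of signal vs DMSO.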
# [8] = target: human Colony Stimulating Factor 1 Receptor (CSF1R), CSF1R (gene 1436) (UniProt P07333); assay: NVS_ENZ_hCSF1R: NovaScreen (NVS) Enzymatic Assay for human Colony Stimulating Factor 1 Receptor (CSF1R) (AID 2283150)
# Sequence of human Colony Stimulating Factor 1 Receptor (CSF1R), CSF1R (gene 1436) (P07333 whole entry, looked up): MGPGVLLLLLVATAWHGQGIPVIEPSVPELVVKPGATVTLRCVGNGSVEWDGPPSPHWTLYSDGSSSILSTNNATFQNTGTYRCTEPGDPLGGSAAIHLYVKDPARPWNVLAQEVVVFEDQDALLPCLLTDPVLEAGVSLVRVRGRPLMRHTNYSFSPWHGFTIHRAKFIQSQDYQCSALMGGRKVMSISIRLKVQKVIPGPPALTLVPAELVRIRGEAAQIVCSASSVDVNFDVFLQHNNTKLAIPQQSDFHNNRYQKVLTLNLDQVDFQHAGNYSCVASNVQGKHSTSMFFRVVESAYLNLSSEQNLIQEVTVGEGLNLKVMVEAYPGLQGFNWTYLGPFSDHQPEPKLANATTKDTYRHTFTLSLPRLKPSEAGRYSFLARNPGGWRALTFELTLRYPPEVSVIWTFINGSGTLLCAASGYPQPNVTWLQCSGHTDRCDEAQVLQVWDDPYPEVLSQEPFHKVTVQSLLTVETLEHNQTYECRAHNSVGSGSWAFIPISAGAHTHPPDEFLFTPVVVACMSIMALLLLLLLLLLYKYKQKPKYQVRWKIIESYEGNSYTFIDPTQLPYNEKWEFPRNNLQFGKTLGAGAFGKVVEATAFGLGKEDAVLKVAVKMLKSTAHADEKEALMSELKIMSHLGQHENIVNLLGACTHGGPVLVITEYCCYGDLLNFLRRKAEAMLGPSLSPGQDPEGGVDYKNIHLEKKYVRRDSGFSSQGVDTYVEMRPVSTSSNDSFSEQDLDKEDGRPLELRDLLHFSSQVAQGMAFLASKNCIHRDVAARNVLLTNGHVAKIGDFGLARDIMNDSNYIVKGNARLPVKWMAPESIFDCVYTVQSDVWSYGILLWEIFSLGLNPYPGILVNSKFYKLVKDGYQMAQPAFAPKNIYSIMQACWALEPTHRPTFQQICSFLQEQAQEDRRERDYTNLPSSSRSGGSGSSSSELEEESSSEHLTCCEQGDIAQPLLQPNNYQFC
# Protocol: NVS_ENZ_hCSF1R is a biochemical, single-readout assay that uses extracted gene-proteins in a cell-free assay. Measurements were taken 1 hour after chemical dosing in a 384-well plate.NVS_ENZ_hCSF1R is one of one assay component(s) measured or calculated from the NVS_ENZ_hCSF1R assay. It is designed to make measurements of enzyme activity, a form of enzyme reporter, as detected with fluorescence intensity signals by Fluorescence and electrophoretic mobility shift technology.Data from the assay component NVS_ENZ_hCSF1R was analyzed into 1 assay endpoint. This assay endpoint, NVS_ENZ_hCSF1R, was analyzed in the positive analysis fitting direction relative to DMSO as the negative control and baseline of activity. Using a type of enzyme reporter, loss-of-signal activity can be used to understand changes in the enzymatic activity as they relate to the gene CSF1R. Furthermore, this assay endpoint can be referred to as a primary readout, because this assay has produced multiple assay endpoints where this one serves a enzymatic activity function. To generalize the intended target to other relatable targets, this assay endpoint is annotated to the kinase intended target family, where the subfamily is receptor tyrosine kinase. […]
# [9] = target: human Elastase, ELANE (gene 1991) (UniProt P08246); assay: NVS_ENZ_hElastase: NovaScreen (NVS) Enzymatic Assay for human Elastase (AID 2283153)
# Sequence of human Elastase, ELANE (gene 1991) (P08246 whole entry, looked up): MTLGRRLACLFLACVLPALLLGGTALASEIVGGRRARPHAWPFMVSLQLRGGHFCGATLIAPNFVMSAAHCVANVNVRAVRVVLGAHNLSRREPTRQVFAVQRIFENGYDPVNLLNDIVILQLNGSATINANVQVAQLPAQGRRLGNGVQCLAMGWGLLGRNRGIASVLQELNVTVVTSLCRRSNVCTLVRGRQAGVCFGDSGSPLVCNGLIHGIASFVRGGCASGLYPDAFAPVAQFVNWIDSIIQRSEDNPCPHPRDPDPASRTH
# Summary of the method: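 Cell-free elastase from human neutrophils, 1.5 h after dosing, activity read by absorbance. Primary screen in duplicate at 25 uM; hits (e.g., 30% inhibition) rerun in singleton concentration-response up to 50 uM, fitted versus DMSO.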
compound,measurement,setting,value
c1ccc(C(O[C@@H]2CCCN(CCc3ccc4c(c3)OCO4)C2)c2ccccc2)cc1,AC50,[1],7.95 µM (active)
OCc1c[nH]c2ccccc12,AC50,[2],19.5 µM (active) and 15.4 µM (active)
same,AC50,[1],15.3 µM (active) and 19.1 µM (active)
same,outcome,[3],inactive
OCCOCCOCCO,outcome,[4],inactive
same,outcome,[3],inactive
Cc1ccc(S(=O)(=O)NC(=O)NN2CCCCCC2)cc1,outcome,[4],inactive
CCCCCCCCN(C)C,outcome,[5],inactive
same,outcome,[1],inactive
same,outcome,[3],inactive
COc1cc2c(c(OC)c1OC)-c1ccc(OC)c(=O)cc1[C@@H](NC(C)=O)CC2,AC50,[6],0.485 µM (active)
same,outcome,[5],inactive
O=C(O)[C@H](O)[C@@H](O)C(=O)O,outcome,[7],inactive
CC(C)CC(C)O (stereo not given),AC50,[6],8.65 µM (active)
Cc1ncc([C@@H](CCCCCCc2ccc3c(n2)NCCC3)CC(=O)O)cn1,outcome,[8],inactive
CCCCCCOC(=O)CC(CC(=O)OCCCCCC)(OC(=O)CCC)C(=O)OCCCCCC,outcome,[2],inactive
same,outcome,[9],inactive
C=CCc1cc(S(=O)(=O)c2ccc(O)c(CC=C)c2)ccc1O,outcome,[2],inactive
OCC(CO)(CO)CO,outcome,[3],inactive
CCCc1ccccc1,outcome,[7],inactive
CCCCN1C(=O)[C@@H]([C@H](O)C2CCCCC2)NC(=O)C12CCN(Cc1ccc(Oc3ccc(C(=O)O)cc3)cc1)CC2,AC50,[2],14.8 µM (active)
CCCCCCCCCCCCCCCCOS(=O)(=O)O,outcome,[2],inactive
same,AC50,[9],4.2 µM (active)
CCn1nc(C)c2c1C(=O)NCC(c1ccc(O)cc1)=N2,outcome,[9],inactive
same,outcome,[1],inactive
